Screens from PubChem BioAssay.
ROMK mod – modulates human ROMK potassium channel activity. AID 1918. P48048. Tet-inducible ROMK, thallium flux fluorescence; actives lie on both sides. B-score at 10 µM. 2% of 130,000 active;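 active = signal ratio slope over the read window, or its plate-corrected B-score, at least 3 SD from the plate mean, either direction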;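 note: B-score of the F/F0 ratio slope over 7 to 12 s after thallium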
Target sequence (P48048 whole entry, looked up): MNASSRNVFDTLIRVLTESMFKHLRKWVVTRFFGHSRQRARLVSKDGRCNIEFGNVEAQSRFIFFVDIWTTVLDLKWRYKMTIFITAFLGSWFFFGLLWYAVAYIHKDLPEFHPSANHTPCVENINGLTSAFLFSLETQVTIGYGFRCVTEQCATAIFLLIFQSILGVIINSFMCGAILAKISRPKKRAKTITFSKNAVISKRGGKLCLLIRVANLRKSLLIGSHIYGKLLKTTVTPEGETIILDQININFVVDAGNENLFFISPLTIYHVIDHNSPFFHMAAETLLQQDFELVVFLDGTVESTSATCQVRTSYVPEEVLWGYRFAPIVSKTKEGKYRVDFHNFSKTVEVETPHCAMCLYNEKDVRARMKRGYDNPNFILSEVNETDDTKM
Insulin prom inh – TRM-6 insulin promoter activity inhibition; inhibition, % at 2 µM; TRM-6 cells (human fetal islet line), insulin promoter-eGFP reporter, imaging; reporter expression induced with tamoxifen; 0.9% of 130,000 active;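 active = inhibition above the mean plus 3 SD, with well images judged a real hit on visual review, cut at about 60% in these data, passing the limit was not always enough; inconclusive = inhibition over the cutoff but images rejected on review; inactive = inhibition not above the cutoff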
Ins promoter up – MIN6 insulin promoter up-regulation; MIN6 insulin promoter-GFP reporter, high-content imaging; active compounds read high; AID 1625; 0.3% of 190,000 active; z-score at 5 µM;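 active = z-score above 3 at 5 µM with at least 500 cells counted in the well; inconclusive = wells under 500 cells, flagged as cytotoxic or low count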
KCC2 mod – KCC2 (human) Cl- transport modulation; Q9H2X9; KCC2 cells, thallium flux FluoZin-2 fluorescence; B-score of Tl+ flux slope (higher = more flux/activation; lower = inhibition) at 10 µM; 2.2% of 190,000 active;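 active = thallium flux slope and its plate-corrected score both differing from the plate sample mean at a set confidence after two filtering rounds, in either direction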;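 note: slope of fluorescence scaled to starting intensity during 10 to 20 s after thallium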
WT yeast gro inh – growth inhibition of WT yeast, mitochondrial fusion screen; mitochondrial fusion phenotypic screen, WT strain; inhibition, % at 10 µM; 2.1% of 190,000 active; AID 1362; in the data active = inhibition above about 58%; tested in S. cerevisiae
Lmaj promast – inhibitors of Leishmania major promastigote growth; 9% of 200,000 active; AID 1063; inhibition, % at 10 µM; Leishmania major promastigotes, resazurin fluorescence viability; in the data active = inhibition above about 50%;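 note: promastigotes grown with compound for 44 hours at 28 °C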
KCC2 sec1 – confirmation of human KCC2 transport modulators; HEK293-KCC2, thallium flux, FluoZin2 fluorescence; active compounds read high; normalised thallium flux (F/F0 slope) at 10 µM; AID 1713; shares compounds with KCC2 mod; 15% of 3,700 active;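 active = thallium flux slope above the same plate's solvent-only control mean plus 3 SD; inconclusive = the two replicate wells disagree; inactive = no significant difference from solvent-only control wells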
KCC2 bumet counter – bumetanide-insensitive thallium flux in KCC2 cells with ouabain, counter-screen; normalized thallium flux at 10 µM; shares compounds with KCC2 mod; HEK293-KCC2 + bumetanide/ouabain, thallium flux FluoZin2; active compounds read high; AID 1714; 49% of 3,700 active;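 active = thallium entry rate above the same plate's blocked-transporter control wells by more than 3 SD; inconclusive = the two repeat wells disagree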;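 note: raw slope of fluorescence over initial fluorescence between 10 and 20 s after thallium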
KCC2 secondary2 – KCC2 (human) modulation, second secondary assay | shares compounds with KCC2 mod | HEK293-KCC2, thallium flux FluoZin2 fluorescence; actives lie on both sides; F/F0 rise rate, 10–20 s post-thallium | normalized thallium flux at 10 µM | 23% of 3,700 active;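 active = thallium flux slope more than 3 SD above or below the plate's solvent-only control mean, mostly below; inconclusive = the two repeat wells disagreed; inactive = no significant shift from solvent-only controls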;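 note: raw slope with 0.1% DMSO as baseline and bumetanide as block control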
HEK293 Tl flux – acts in parental HEK cells, KCC2 counter-screen; shares compounds with KCC2 mod; HEK293 parental cells, thallium flux FluoZin2, ouabain; baseline-ratio fluorescence slope, 10–20 s after thallium; thallium flux rate (normalised fluorescence) at 10 µM; 46% of 3,700 active; AID 1716;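 active = thallium flux rate significantly above the same plate's solvent-only control wells, beyond their mean plus 3 SD; inconclusive = the two replicate wells gave conflicting results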
KCC2 ouabain – confirmation of human KCC2 modulators with ouabain; shares compounds with KCC2 mod; HEK293-KCC2, thallium flux FluoZin2 fluorescence; bidirectional: low = inhibitor, high = activator; raw Tl+ flux slope (below DMSO = inhibition, above = activation) at 10 µM; 48% of 3,700 active;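 active = thallium flux slope beyond 3 SD from same-plate DMSO control mean in most replicates, usually higher, sometimes lower; inconclusive = repeat tests gave conflicting results; inactive = no significant difference from controls in most replicates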;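 note: slope of initial-normalized fluorescence between seconds 10 and 20 after thallium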
HEK counter2 – counter-screen for KCC2 modulators: effect in parental HEK293 cells; shares compounds with KCC2 mod; thallium flux FluoZin-2 fluorescence slope; thallium flux slope at 10 µM; 33% of 3,700 active; AID 1718;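 active = thallium flux slope above the same plate's solvent-control mean plus 3 SD in both duplicate wells; inconclusive = duplicate wells that disagreed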;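 note: run without ouabain in cells lacking the KCC2 cotransporter; slope of fluorescence scaled to its starting value between 10 and 20 s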
* marks the source's active call; other numbers are inactive results. Compounds with a hit are over-represented: about 12% of the library has one in this group of screens.

How did CN=c1scc(-c2ccccc2F)n1/N=C/c1ccc(O)c(O)c1O do in these assays?
ROMK mod: -0.096; Ins promoter up: -0.33; KCC2 mod: -0.35; WT yeast gro inh: 39; Lmaj promast: -5

What do the screens show for `CCOc1cc(S(=O)(=O)Nc2ccc(CC)cc2)ccc1Cl`?
ROMK mod: 0.65; Insulin prom inh: -32; KCC2 mod: 0.26; WT yeast gro inh: 25; Lmaj promast: 5

What do the screens show for `CCSc1nnc(NC(=O)c2ccc3ccccc3n2)s1`?
Insulin prom inh: 15; Ins promoter up: 0.45; KCC2 mod: 36*; Lmaj promast: 18; KCC2 sec1: 0.032*; KCC2 bumet counter: 0.12*; KCC2 secondary2: 0.035; HEK293 Tl flux: 0.088*; KCC2 ouabain: 0.072*; HEK counter2: 0.018*

How did O=C1c2ccccc2C(=O)N1Cc1cccnc1 do in these assays?
ROMK mod: -0.025; KCC2 mod: -5.4*; WT yeast gro inh: 13; Lmaj promast: -9; KCC2 sec1: 0.0084; KCC2 bumet counter: 0.0058; KCC2 secondary2: 0.031; HEK293 Tl flux: 0.0072; KCC2 ouabain: 0.021; HEK counter2: inconclusive

How did COc1cccc(/C=C2\SC(=S)NC2=O)c1OS(=O)(=O)c1ccc(NC(C)=O)cc1 do in these assays?
ROMK mod: 1.1; Insulin prom inh: -15; Ins promoter up: 0.17; KCC2 mod: -5.8*; WT yeast gro inh: 2; Lmaj promast: -13; KCC2 sec1: inconclusive; KCC2 bumet counter: 0.0059; KCC2 secondary2: inconclusive; HEK293 Tl flux: 0.0055*; KCC2 ouabain: 0.014*; HEK counter2: 0.0094

Results for C=C(C)c1cccc(C(C)(C)NC(=O)N2CCCC(C(N)=O)C2)c1 (stereo not given) ?
Insulin prom inh: 38; Ins promoter up: -0.29; KCC2 mod: 1.3; WT yeast gro inh: -4; Lmaj promast: -7

Results for Cc1cccc(C(C)C)c1NC(=O)COC(=O)Cc1ccsc1 ?
Ins promoter up: -0.22; KCC2 mod: 0.71; WT yeast gro inh: -14; Lmaj promast: -5

What do the screens show for `Cc1ccc(-n2cccc2/C=C2\C(=N)N3N=C(c4ccco4)SC3=NC2=O)cc1`?
ROMK mod: 1.9; Insulin prom inh: -8; Ins promoter up: -0.32; KCC2 mod: 3.9; WT yeast gro inh: 44; Lmaj promast: 14

What do the screens show for `Cc1ccc([N+](=O)[O-])cc1Nc1nc(N2CCOCC2)nc(N2CCOCC2)n1`?
ROMK mod: -0.66; Insulin prom inh: -62; Ins promoter up: -0.06; KCC2 mod: 0.023; WT yeast gro inh: 22; Lmaj promast: 3

Results for O=C(Cn1c(NCCCO)nc2ccccc21)c1cccs1 ?
KCC2 mod: -0.92; WT yeast gro inh: 14; Lmaj promast: -4

What do the screens show for `CCOc1ccccc1NC(=O)CSc1nnnn1Cc1ccccc1`?
ROMK mod: -0.63; Insulin prom inh: -47; Ins promoter up: 0.2; KCC2 mod: -2.6*; WT yeast gro inh: 12; Lmaj promast: -3; KCC2 sec1: 0.0073; KCC2 bumet counter: 0.004; KCC2 secondary2: 0.028; HEK293 Tl flux: 0.0072; KCC2 ouabain: inconclusive; HEK counter2: 0.0094

How did CCCN1C=CC(=CC=C(C#N)C#N)C=C1 do in these assays?
KCC2 mod: -7.8*; KCC2 sec1: 0.0021*; KCC2 bumet counter: -0.0014*; KCC2 secondary2: 0.023*; HEK293 Tl flux: inconclusive; KCC2 ouabain: 0.0066*; HEK counter2: inconclusive
